# Laboratory results as given in PubChem BioAssay (EPA / NIEHS).
# Some structures have more than one record in an assay (separate samples or runs), and their calls can disagree. Active and inactive are the calls of the source. Rule for the calls: active = hit-call score of the fitted dose curve at least 0.9, where 1 is the maximum; inactive = score below 0.9.
# Test: ATG_M_19_CIS: Attagene CIS-FACTORIAL HepG2 Assay for M19 Transcription Factor (Internal Marker) (AID 2282939)
# Conditions: HepG2 Attagene CIS-FACTORIAL M19 internal marker reporter; actives raise or lower the signal
# Procedure: ATG_CIS is a cell-based, multiplexed-readout assay that uses HepG2, a human liver cell line, with measurements taken at 24 hours after chemical dosing in a 24-well plate.ATG_M_19_CIS is one of 52 assay component(s) measured or calculated from the ATG_CIS assay. It is designed to make measurements of mRNA induction, a form of inducible reporter, as detected with fluorescence intensity signals by Reverse transcription polymerase chain reaction (RT-PCR) and Capillary electrophoresis technology.Data from the assay component ATG_M_19_CIS was analyzed into 1 assay endpoint. This assay endpoint, ATG_M_19_CIS, was analyzed with bidirectional fitting relative to DMSO as the negative control and baseline of activity. Using a type of inducible reporter, measures of mRNA for gain or loss-of-signal activity can be used to understand the background control at the transcription factor-level as they relate to the gene . Furthermore, this assay endpoint can be referred to as a secondary readout, because this assay has produced multiple assay endpoints where this one serves a background control function. To generalize the intended target to other relatable targets, this assay endpoint is annotated to the background measurement intended target family, where the subfamily is internal marker.
# Human liver HepG2 cells are transiently transfected with multiple reporter transcription units (MRTUs) in 6-well plates using FuGene 6 reagent (Roche; 3 ml FuGene/1 mg DNA). The MRTU constructs are regulated by a cis-regulating element (promoter). […] A major difference between the CIS and TRANS system is that in CIS activities of endogenous TFs are measured, whereas the TRANS assay evaluates changes in activities of exogenous, chimeric NR-Gal4 proteins. […] At the end of 24 hour incubation, total RNA was isolated using TriZol reagent (Invitrogen). The isolated RNA is then reverse-transcribed using oligo(dT) primer and Mo-MLV reverse transcriptase (Invitrogen) with DNAse I (Ambion) treatment for 30 min. The one-tenth of the produced cDNA was amplified by PCR using Taq DNA polymerase (Invitrogen) and two reporter sequence-specific primers. The PCR products were fluorescently labeled by primer extension with 6-arboxyfluorescein (6-FAM) 5'-labeled reporter sequence-specific primer (2 min at 95 C, 20 s at 68 C and 10 min at 72 C) and these products were digested with 5U of HpaI (New England Biolabs) for 2h at 37 C. The fragments were purified using Qiaquick PCR columns (Qiagen), analyzed on an ABI 3130xL genetic analyzer (Applied Biosystems) with peak positions identified by using a set of X-rhodamine (ROX)-labeled MapMarker1000 molecular weight standards (BioVentures). The raw capillary electrophoresis data was processed using Attagraph software (Attagene).
SMILES,AC50,outcome
O=C(O)C(F)(F)C(F)(F)C(F)(F)C(F)(F)C(F)(F)C(F)(F)C(F)(F)C(F)(F)C(F)(F)C(F)(F)F,138 µM (active),inactive
C1CCC(NC2CCCCC2)CC1,–,inactive
C=CC#N,–,inactive
CCOC(=O)/C=C(C)/C=C/C[C@@H](C)CCCC(C)C,157 µM (active),–
CCC(=O)c1ccccc1,–,inactive
CCC[CH2][Sn]([Cl])([Cl])[Cl],–,inactive
CCN(CC)C(=O)Cl,–,inactive
CCOP(=S)(OCC)Oc1nc(Cl)c(Cl)cc1Cl,–,inactive
C[C@]12CCC(=O)C[C@@H]1CC[C@@H]1[C@@H]2CC[C@]2(C)[C@@H](O)CC[C@@H]12,–,inactive
CC(=O)OC(c1ccccc1)C(Cl)(Cl)Cl (stereo not given),–,inactive
ClC1(Cl)C2(Cl)C3(Cl)C4(Cl)C(Cl)(Cl)C5(Cl)C3(Cl)C1(Cl)C5(Cl)C24Cl (stereo not given),–,inactive
COc1ccccc1OC,–,inactive
CCC(C)c1cccc(C(C)CC)c1O (stereo not given),–,inactive
CCCCP(CCCC)CCCC,–,inactive
BrCCBr,–,inactive
CC1(C)CCC(Cc2ccc(Cl)cc2)C1(O)Cn1cncn1 (stereo not given),–,inactive
Nc1ccc(N=Nc2ccc(-c3ccc(N=Nc4c(S(=O)(=O)O)cc5cc(S(=O)(=O)O)c(N=Nc6ccccc6)c(O)c5c4N)cc3)cc2)c(N)c1,–,inactive
CC(C)(OO)c1ccccc1,–,inactive
CN(CCCC(=O)c1cccnc1)N=O,–,inactive
C=CCc1ccc(OC)cc1,–,inactive

SMILES,AC50,outcome
Nc1ccc(-c2ccc(N)c(Cl)c2)cc1Cl,–,inactive
COc1ccc(C=O)cc1,–,inactive
COc1cc(-c2ccc(N)c(OC)c2)ccc1N,–,inactive
C[C@]12CC[C@H](O)CC1=CC[C@@H]1[C@@H]2CC[C@]2(C)C(=O)CC[C@@H]12,–,inactive
CCOC(=O)Nc1cccc(OC(=O)Nc2ccccc2)c1,–,inactive
CCNc1nc(NC(C)(C)C)nc(SC)n1,–,inactive
O=[N+]([O-])c1ccc2c3c(cccc13)CC2,–,inactive
CC(=O)c1cc(C(C)(C)C)cc2c1CCC2(C)C,–,inactive
CCC1(c2ccc(N)cc2)CCC(=O)NC1=O (stereo not given),–,inactive
Cc1cc(=O)[nH]o1,–,inactive
CC(C)C1CCC(Cc2ccc(Cl)cc2)C1(O)Cn1cncn1 (stereo not given),–,inactive
CCOP(=O)(CN(CCO)CCO)OCC,–,inactive
N#CCc1ccc(Cl)cc1,–,inactive
COP(=O)(OC)O/C(=C\Cl)c1cc(Cl)c(Cl)cc1Cl,–,inactive
Nc1cccc2ccccc12,–,inactive
CC(=[OH+])/C=C(/C)[O-].CC(=[OH+])/C=C(/C)[O-].CC(=[OH+])/C=C(/C)[O-].[Al],–,inactive
O=C1CCCN1,–,inactive
COc1cc2c(cc1OC)[C@@]13CCN4CC5=CCO[C@H]6CC(=O)N2[C@H]1[C@H]6[C@H]5C[C@H]43,–,inactive
COc1cccc(C=O)c1,–,inactive
